Results as given in ChEMBL document CHEMBL3988442, “University of Dundee, Small-Polar-MMV Screening Library” (2021).

biological target: T1, Tyrosyl-tRNA synthetase, putative (Trypanosoma cruzi (strain CL Brener)) (UniProt Q4DSP6); assay: Trypanosoma cruzi tyrosyl tRNA synthetase (TcYRS) SOP; assay type: functional; set-up: scale not given: direction of the effect not stated beside the values; conditions: 30 µM
T1 sequence (whole entry): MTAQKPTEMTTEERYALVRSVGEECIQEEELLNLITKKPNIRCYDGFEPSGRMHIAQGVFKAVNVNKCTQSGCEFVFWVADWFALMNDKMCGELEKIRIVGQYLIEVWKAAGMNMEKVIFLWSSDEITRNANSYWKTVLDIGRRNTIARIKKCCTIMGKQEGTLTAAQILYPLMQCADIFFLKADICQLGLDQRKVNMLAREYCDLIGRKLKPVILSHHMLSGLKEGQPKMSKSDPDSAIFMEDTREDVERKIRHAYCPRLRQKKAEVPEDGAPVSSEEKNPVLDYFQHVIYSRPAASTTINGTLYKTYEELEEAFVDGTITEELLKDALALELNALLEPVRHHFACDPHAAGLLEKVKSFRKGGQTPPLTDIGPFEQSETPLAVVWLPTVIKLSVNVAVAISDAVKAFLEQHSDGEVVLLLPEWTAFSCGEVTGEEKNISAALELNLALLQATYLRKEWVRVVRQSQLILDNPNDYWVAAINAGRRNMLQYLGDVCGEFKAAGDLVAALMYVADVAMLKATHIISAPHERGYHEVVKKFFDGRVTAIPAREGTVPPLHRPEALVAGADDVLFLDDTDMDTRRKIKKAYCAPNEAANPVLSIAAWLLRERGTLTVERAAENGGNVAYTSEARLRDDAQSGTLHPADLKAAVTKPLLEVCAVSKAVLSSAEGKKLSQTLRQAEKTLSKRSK

SMILES	Percent Effect [%]
O=C(c1cscn1)N1C[C@@H]2[C@@H](C1)OCC(=O)N2CC1CCCC1	-147
CN(CC(F)(F)F)C(=O)C1CSCN1C(=O)OC(C)(C)C (stereo not given)	7.5
Cc1nc(C2CCCN(C(=O)c3ccco3)C2)no1 (stereo not given)	-7.59
Cn1ccc(C(=O)N2CCN(c3cc(C#N)ccn3)CC2)cc1=O	13.6
CC(=O)N1CCOCC2(CCN(Cc3ccc(C)s3)CC2)C1	5
CCc1cccc(N2CCC(NC(=O)c3cc[nH]n3)CC2)c1	5.06
C[S+]([O-])c1nncn1CC(=O)c1ccc(Cl)c(Cl)c1 (stereo not given)	1.24
Cn1ccc(C(=O)N2CCN(c3ncccn3)CC2)cc1=O	11.1
Cc1nccn1-c1cccc(C2CCCN(C3CCCCC3)C2)n1 (stereo not given)	27.3
CC(C)N1CCOCC2(CN(Cc3nccs3)CCO2)C1 (stereo not given)	14.1
Cc1ccc2c(c1)OCCCC2NCc1nnc2n1CCCCC2 (stereo not given)	6.17
NC(=O)c1csc(C(=O)N2CCCC(n3ccnc3)C2)c1 (stereo not given)	15.2
Cc1cc(CN(C)C(=O)C2CCCN(C(=O)c3cccs3)C2)no1 (stereo not given)	16.1
CS(=O)(=O)NCCNC(=O)C1(c2cccc(Cl)c2)CC1	7.69
CC(C)CCN1CCN(Cc2nc(C3CC3)no2)CC1	-3.66
Cc1nnc2n1CCN(Cc1csc(-c3ccc(F)cc3)n1)C2	15.8
Cc1cc(NC(=O)NCC(C)O)n(C)n1 (stereo not given)	12.2
O=C(c1cccc(NCCO)c1)N1CCOCC1	11.1
CNc1cc(C)nc(C2CN(Cc3ccc(C)nc3)CCO2)c1 (stereo not given)	3.9
Cc1ccc(CNC(=O)NCc2cccnc2N(C)C)s1	12.2

SMILES	Percent Effect [%]
CN(CCN1CCOCC1)C(=O)CCc1cccc(Cl)c1	7.79
CCC(=O)NCCc1cc(N2CCN(C(C)=O)CC2)nc(C2CC2)n1	11.7
Cc1cc(NC(=O)NCc2cccnc2OC(C)C)n(C)n1	12.7
CC(C)CCC(C)NC(=O)c1ccc(OCC(N)=O)cc1 (stereo not given)	12.2
CN(C)C(=O)COC[C@]12COC[C@H]1CN(Cc1ccoc1)C2	1.24
O=C(COCc1nc(-c2ccncc2)no1)N1CCCCCC1	13.6
CCN(CC)C(=O)CCNC(=O)Cc1nc(-c2ccco2)oc1C	3.7
O=C1COc2c(cccc2C(=O)N2CCCCC2Cn2cccn2)N1 (stereo not given)	11.8
CCN1CCCC1CN(CCN(C)C)S(=O)(=O)c1ccc(C#N)cc1 (stereo not given)	15
Cc1nsc(N2CCCN(c3nc(C4CC4)ns3)CC2)n1	5
Cc1nc(CC(=O)N2CCCCC2c2ccn3ccnc3n2)cs1 (stereo not given)	1.3
CN(Cc1ccc(F)cc1)CC1(O)CCN(C(=O)c2ccccc2)C1 (stereo not given)	6.49
Cc1nc(NC(=O)CN2CCc3c(nc(C(C)C)n3C)C2)sc1C	19.5
Cc1cccc(-c2ccc3nc(C4CCN(CC5CC5)CC4)nn3c2)c1	8.64
CC(O)CN1CCC(CNCc2c[nH]nc2C(C)(C)C)CC1 (stereo not given)	3.7
FC(F)(F)Cc1noc(CN2CCCC2c2noc(C3CC3)n2)n1 (stereo not given)	23.5
COc1c(C2CCCN2CC(=O)Nc2cc(C)no2)c(C)nn1C (stereo not given)	11
CCN(Cc1ccc2c(c1)OCCO2)S(=O)(=O)N(C)C(C)C	14.6
CN(Cc1cccc(F)c1)C(=O)CN1CCCCC1Cn1cncn1 (stereo not given)	-1.24
Cc1nc(CN2CCCC2c2ccsc2)nc2ccccc12 (stereo not given)	27.9

biological target: Chromo domain-containing protein 1 (Saccharomyces cerevisiae (strain ATCC 204508 / S288c) (Baker's yeast)) (UniProt P32657); assay: ScCHD-1 Enzyme Inhibition Assay; assay type: functional; set-up: scale not given: in the data most compounds retested in dose-response had high values; conditions: 30 µM
Sequence (P32657 whole entry, the tested form may be a part): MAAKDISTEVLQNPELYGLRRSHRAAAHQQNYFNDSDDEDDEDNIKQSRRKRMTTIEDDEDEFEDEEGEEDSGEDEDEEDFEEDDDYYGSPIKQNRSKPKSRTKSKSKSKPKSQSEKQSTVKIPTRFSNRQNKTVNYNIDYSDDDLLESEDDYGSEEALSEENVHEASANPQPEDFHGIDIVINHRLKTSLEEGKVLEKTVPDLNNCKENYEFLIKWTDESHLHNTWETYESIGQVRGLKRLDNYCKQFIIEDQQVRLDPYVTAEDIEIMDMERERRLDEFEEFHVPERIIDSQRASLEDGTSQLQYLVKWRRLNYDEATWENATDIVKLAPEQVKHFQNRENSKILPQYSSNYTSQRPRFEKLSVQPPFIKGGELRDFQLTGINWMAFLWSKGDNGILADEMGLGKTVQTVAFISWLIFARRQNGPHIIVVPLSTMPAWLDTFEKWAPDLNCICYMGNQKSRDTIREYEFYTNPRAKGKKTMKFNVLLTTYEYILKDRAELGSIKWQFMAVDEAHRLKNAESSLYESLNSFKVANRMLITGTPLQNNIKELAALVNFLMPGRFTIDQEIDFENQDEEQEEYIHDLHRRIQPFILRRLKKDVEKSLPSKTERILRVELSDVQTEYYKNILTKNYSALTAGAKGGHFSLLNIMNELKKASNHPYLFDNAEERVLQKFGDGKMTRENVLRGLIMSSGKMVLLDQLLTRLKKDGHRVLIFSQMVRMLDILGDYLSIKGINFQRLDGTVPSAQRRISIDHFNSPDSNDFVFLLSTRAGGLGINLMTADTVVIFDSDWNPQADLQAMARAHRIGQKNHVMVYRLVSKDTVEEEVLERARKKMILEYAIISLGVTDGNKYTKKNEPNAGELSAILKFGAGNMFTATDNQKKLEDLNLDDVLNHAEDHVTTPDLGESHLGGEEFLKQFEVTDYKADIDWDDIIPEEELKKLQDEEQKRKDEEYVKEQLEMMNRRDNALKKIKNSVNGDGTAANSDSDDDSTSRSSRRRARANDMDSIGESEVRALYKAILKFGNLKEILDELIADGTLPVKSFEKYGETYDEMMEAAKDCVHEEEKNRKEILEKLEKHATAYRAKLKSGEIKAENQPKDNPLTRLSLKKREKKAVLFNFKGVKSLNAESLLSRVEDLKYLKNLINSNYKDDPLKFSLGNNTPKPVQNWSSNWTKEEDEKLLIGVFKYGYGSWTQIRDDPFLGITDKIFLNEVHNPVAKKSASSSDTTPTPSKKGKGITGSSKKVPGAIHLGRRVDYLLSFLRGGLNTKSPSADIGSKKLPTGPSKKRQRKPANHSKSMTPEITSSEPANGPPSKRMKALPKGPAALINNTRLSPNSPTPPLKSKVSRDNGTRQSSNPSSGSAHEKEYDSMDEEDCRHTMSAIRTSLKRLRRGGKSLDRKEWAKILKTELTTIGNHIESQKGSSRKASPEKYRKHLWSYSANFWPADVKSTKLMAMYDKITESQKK

SMILES	Percent Effect [%]
O=C(c1cscn1)N1C[C@@H]2[C@@H](C1)OCC(=O)N2CC1CCCC1	-3.29
CN(CC(F)(F)F)C(=O)C1CSCN1C(=O)OC(C)(C)C (stereo not given)	-1.01
Cc1nc(C2CCCN(C(=O)c3ccco3)C2)no1 (stereo not given)	-4.36
Cn1ccc(C(=O)N2CCN(c3cc(C#N)ccn3)CC2)cc1=O	-17.3
CC(=O)N1CCOCC2(CCN(Cc3ccc(C)s3)CC2)C1	-7.22
CCc1cccc(N2CCC(NC(=O)c3cc[nH]n3)CC2)c1	-20.9
C[S+]([O-])c1nncn1CC(=O)c1ccc(Cl)c(Cl)c1 (stereo not given)	-5.11
Cn1ccc(C(=O)N2CCN(c3ncccn3)CC2)cc1=O	-2.92
Cc1nccn1-c1cccc(C2CCCN(C3CCCCC3)C2)n1 (stereo not given)	-10.9
CC(C)N1CCOCC2(CN(Cc3nccs3)CCO2)C1 (stereo not given)	-7.32
Cc1ccc2c(c1)OCCCC2NCc1nnc2n1CCCCC2 (stereo not given)	-11.7
NC(=O)c1csc(C(=O)N2CCCC(n3ccnc3)C2)c1 (stereo not given)	-9.55
Cc1cc(CN(C)C(=O)C2CCCN(C(=O)c3cccs3)C2)no1 (stereo not given)	-2.24
CS(=O)(=O)NCCNC(=O)C1(c2cccc(Cl)c2)CC1	-4.91
CC(C)CCN1CCN(Cc2nc(C3CC3)no2)CC1	-0.984
Cc1nnc2n1CCN(Cc1csc(-c3ccc(F)cc3)n1)C2	-6.22
Cc1cc(NC(=O)NCC(C)O)n(C)n1 (stereo not given)	-14.2
O=C(c1cccc(NCCO)c1)N1CCOCC1	-2.11
CNc1cc(C)nc(C2CN(Cc3ccc(C)nc3)CCO2)c1 (stereo not given)	-10.8
Cc1ccc(CNC(=O)NCc2cccnc2N(C)C)s1	-5.69

SMILES	Percent Effect [%]
CN(CCN1CCOCC1)C(=O)CCc1cccc(Cl)c1	-4.62
CCC(=O)NCCc1cc(N2CCN(C(C)=O)CC2)nc(C2CC2)n1	1.75
Cc1cc(NC(=O)NCc2cccnc2OC(C)C)n(C)n1	-22.1
CC(C)CCC(C)NC(=O)c1ccc(OCC(N)=O)cc1 (stereo not given)	-4.44
CN(C)C(=O)COC[C@]12COC[C@H]1CN(Cc1ccoc1)C2	-5.77
O=C(COCc1nc(-c2ccncc2)no1)N1CCCCCC1	120
CCN(CC)C(=O)CCNC(=O)Cc1nc(-c2ccco2)oc1C	-7.39
O=C1COc2c(cccc2C(=O)N2CCCCC2Cn2cccn2)N1 (stereo not given)	-12.7
CCN1CCCC1CN(CCN(C)C)S(=O)(=O)c1ccc(C#N)cc1 (stereo not given)	-5.33
Cc1nsc(N2CCCN(c3nc(C4CC4)ns3)CC2)n1	-4.56
Cc1nc(CC(=O)N2CCCCC2c2ccn3ccnc3n2)cs1 (stereo not given)	-15.1
CN(Cc1ccc(F)cc1)CC1(O)CCN(C(=O)c2ccccc2)C1 (stereo not given)	13.1
Cc1nc(NC(=O)CN2CCc3c(nc(C(C)C)n3C)C2)sc1C	-1.68
Cc1cccc(-c2ccc3nc(C4CCN(CC5CC5)CC4)nn3c2)c1	-2.92
CC(O)CN1CCC(CNCc2c[nH]nc2C(C)(C)C)CC1 (stereo not given)	-9.13
FC(F)(F)Cc1noc(CN2CCCC2c2noc(C3CC3)n2)n1 (stereo not given)	-9.28
COc1c(C2CCCN2CC(=O)Nc2cc(C)no2)c(C)nn1C (stereo not given)	3.98
CCN(Cc1ccc2c(c1)OCCO2)S(=O)(=O)N(C)C(C)C	-6.79
CN(Cc1cccc(F)c1)C(=O)CN1CCCCC1Cn1cncn1 (stereo not given)	-0.771
Cc1nc(CN2CCCC2c2ccsc2)nc2ccccc12 (stereo not given)	4.99
